# Test results as given in PubChem BioAssay (NCI).
# Values joined by “and” are separate entries in the source; they are usually repeats but may differ in a detail not shown here. Equal entries are not always repeated. About 83,000 compounds went through this panel and 20% of them were active in at least one assay; those are over-represented in the sample as a whole.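 Results are percent growth after 48 hours of single-concentration exposure. 100 means growth as in untreated cells, lower positive values show inhibition; negative values down to -100 show cell death.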 Unmarked numbers belong to inactive results. Active and inactive are the calls of the source. The calls were made as follows: active = growth percent below 10; inactive = the rest.
# Experiments:
# Test in all cases: NCI-60 one-dose screen, 48 h (100 = growth as untreated, 0 = no growth, -100 = all killed)
# Details in all cases: 10 µM unless noted
# SK-MEL-2 melanoma = tested on: SK-MEL-2 melanoma
# EKVX NSCLC = tested on: EKVX NSCLC
# SN12C renal = tested on: SN12C renal
# UO-31 renal = tested on: UO-31 renal
# TK-10 renal = tested on: TK-10 renal
# ACHN renal = tested on: ACHN renal
# CAKI-1 renal = tested on: CAKI-1 renal
# A498 renal = tested on: A498 renal
# HL-60(TB) leukemia = tested on: HL-60(TB) leukemia
# CCRF-CEM leukemia = tested on: CCRF-CEM leukemia
# SR leukemia = tested on: SR leukemia
# RPMI-8226 leukemia = tested on: RPMI-8226 leukemia
# OVCAR-8 ovarian = tested on: OVCAR-8 ovarian
# OVCAR-5 ovarian = tested on: OVCAR-5 ovarian
# OVCAR-4 ovarian = tested on: OVCAR-4 ovarian
# SK-OV-3 ovarian = tested on: SK-OV-3 ovarian
# IGROV1 ovarian = tested on: IGROV1 ovarian
# OVCAR-3 ovarian = tested on: OVCAR-3 ovarian
# HS 578T breast = tested on: HS 578T breast
# MOLT-4 leukemia = tested on: MOLT-4 leukemia
Structure (SMILES),growth (SK-MEL-2 melanoma),growth (EKVX NSCLC),growth (SN12C renal),growth (UO-31 renal),growth (TK-10 renal),growth (ACHN renal),growth (CAKI-1 renal),growth (A498 renal),growth (HL-60(TB) leukemia),growth (CCRF-CEM leukemia),growth (SR leukemia),growth (RPMI-8226 leukemia),growth (OVCAR-8 ovarian),growth (OVCAR-5 ovarian),growth (OVCAR-4 ovarian),growth (SK-OV-3 ovarian),growth (IGROV1 ovarian),growth (OVCAR-3 ovarian),growth (HS 578T breast),growth (MOLT-4 leukemia)
CC[C@H](C)[C@H](NC(=O)[C@H]1CCCCN1C)C(=O)N(C)[C@H](C[C@@H](OC(C)=O)c1nc(C(=O)N[C@@H](Cc2ccccc2)C[C@H](C)C(=O)O)cs1)C(C)C,2.53% (active),38.4%,47.5%,38.2%,22.8%,14.3%,35.9%,-2.03% (active),-29.8% (active),7.95% (active),2.65% (active),34.1%,21%,57.7%,52.6%,12.3%,30.2%,-4.44% (active),25.3%,–
COc1cc2c(cc1OC)-c1c3c(cc4c1[C@@H](C2)N(C)CC4)OCO3,87.9%,66.7%,43.8%,9.51% (active),67.3%,18.6%,46.9%,57%,32.5%,42.1%,17.2%,23.9%,–,42.5%,–,66.5%,–,76.1%,–,–
CCCCCCCCCCCCCCCCCC1OCC(COC(=O)O[C@@H](C(=O)O[C@H]2C[C@@]3(O)[C@@H](OC(=O)c4ccccc4)[C@@H]4[C@]5(OC(C)=O)CO[C@@H]5C[C@H](O)[C@@]4(C)C(=O)[C@H](OC(C)=O)C(=C2C)C3(C)C)[C@@H](NC(=O)c2ccccc2)c2ccccc2)O1 (stereo partly specified),59.5%,77.5%,44.8%,107%,102%,96.6%,82.8%,46%,4.84% (active),18.5%,–,4.08% (active),48.9%,55.5%,67.4%,49.5%,–,15.7%,28.9%,43.6%
O=S1(=O)OCCO1,113%,100%,93.3%,–,98.5%,99.2%,89.5%,99%,98.6%,94.6%,–,104%,102%,96.3%,99.4%,117%,106%,106%,95.1%,114%
COc1cc(/C=C\[N+](=O)[O-])ccc1OCc1ccccc1,89.5%,91.5%,56.6%,30.2%,66.3%,46.4%,73.7%,71.1%,–,14.5%,-24.2% (active),-45.6% (active),52.9%,98.5%,85.3%,91.4%,7.94% (active),19.9%,42.9%,1.1% (active)
CN(C)[C@@H]1C(=O)C(C(N)=O)=C(O)[C@@]2(O)C(=O)C3=C(O)c4c(O)ccc(Cl)c4[C@@](C)(O)[C@H]3C[C@@H]12,81.6% and 24.7%,111% and 98.3%,93.7% and 103%,55.1% and 82.1%,86.9%,70.9% and 94.4%,73.1% and 99.6%,92.2% and 110%,–,94.1% and 101%,87.9% and 82.8%,87% and 91.1%,98.7% and 91.7%,92.1% and 94.8%,98.3% and 98.6%,90.3% and 95.8%,78.7% and 87.2%,112% and 102%,94.7% and 91.7%,–
O=CC1(c2ccccc2)CCN(Cc2ccccc2)CC1,117%,101%,107%,83.9%,115%,112%,97.9%,–,97.8%,102%,97.8%,102%,105%,107%,–,114%,108%,105%,115%,99.4%
O=S(=O)(c1ccc(O)cc1)c1ccccc1O,104%,107%,101%,–,107%,98.7%,96.2%,97%,106%,88.6%,–,99.8%,102%,98.9%,116%,107%,–,110%,–,103%
CC1(C)C2CCC1(CS(=O)(=O)O)C(=O)C2 (stereo unspecified),107% and 106%,101% and 94.6%,87.1% and 111%,86% and 110%,96% and 87.3%,95.9% and 105%,97.5% and 84.5%,84.3% and 96.9%,–,96.1% and 103%,–,91.4%,99.7% and 103%,91.9% and 101%,–,98.4% and 115%,86.8% and 115%,102% and 114%,–,112% and 110%
N#CCCc1ccccc1,121%,103%,103%,85%,113%,98.4%,98.2%,–,103%,96.2%,91.8%,111%,107%,98%,110%,111%,103%,119%,118%,94.5%
